{"source": "the supplement of paper PMC9135407", "note": "Structures can show the parent of a compound that is named as a salt. Unmarked numbers belong to inactive results.", "data": [{"tested_on": "primary human hepatic stellate cells (donor 1)", "assay": "COL1A1 mRNA fold change vs DMSO (normalised to PSMB2); higher = more COL1A1 expression, active = hit call of the paper", "conditions": "48 h", "description": "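Secondary qRT-PCR screen in primary human HSCs (donor 1), 384-well plates, with compounds dispensed in quadruplicate and incubated for 48 h. Cells-to-CT lysates were used for multiplexed TaqMan qPCR of ACTA2 or COL1A1 with PSMB2 as reference. Fold changes versus DMSO come from a linear model (Ct_gene ~ Ct_PSMB2 + plate + chemical). A hit is defined as COL1A1 and ACTA2 FC <0.5 (FDR <0.05) with PSMB2 between 0.2 and 2.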", "values": [{"compound": "CNC(=O)[C@@H](Cc1ccccc1)N(C)C(=O)[C@@H](Cc1ccc2ccccc2c1)N(C)C(=O)/C=C/CC(C)(C)N", "note": "[Tabimorelin] (33.3333 µM)", "COL1A1 mRNA fold change": 0.935}, {"compound": "CC1(C)CC(=O)c2c(C(F)(F)F)nn(-c3ccc(C(N)=O)c(N[C@H]4CC[C@H](OC(=O)CN)CC4)c3)c2C1", "note": "(33.3333 µM)", "COL1A1 mRNA fold change": 0.807}, {"compound": "CCCSc1ccc2[nH]c(NC(=O)OC)nc2c1", "note": "[Albendazole] (33.3333 µM)", "COL1A1 mRNA fold change": 0.881}, {"compound": "C[C@@H](CN1CCC(n2c(=O)[nH]c3cc(Cl)ccc32)CC1)NC(=O)c1ccc2ccccc2c1", "note": "(33.3333 µM)", "COL1A1 mRNA fold change": 0.19}, {"compound": "CNCCCC12CCC(c3ccccc31)c1ccccc12", "note": "[Maprotiline hydrochloride] (33.3333 µM)", "COL1A1 mRNA fold change": "0.0732 (active)"}, {"compound": "Cc1[nH]c(/C=C2\\C(=O)Nc3ccc(S(=O)(=O)N(C)c4cccc(Cl)c4)cc32)c(C)c1C(=O)N1CCN(C)CC1", "note": "(33.3333 µM)", "COL1A1 mRNA fold change": "0.254 (active)"}, {"compound": "CNCCCC1c2ccccc2C=Cc2ccccc21", "note": "[Protryptyline hydrochloride] (22.2333 µM)", "COL1A1 mRNA fold change": 0.548}, {"compound": "CCN(CC)CCNC(=O)c1c(C)[nH]c(/C=C2\\C(=O)Nc3ccc(F)cc32)c1C", "note": "(6.66667 µM)", "COL1A1 mRNA fold change": 0.664}, {"compound": "C[C@@H](Oc1cc(-c2cnn(C3CCNCC3)c2)cnc1N)c1c(Cl)ccc(F)c1Cl", "note": "(11.1 µM)", "COL1A1 mRNA fold change": "0.235 (active)"}, {"compound": "CN1CCN(C2=Cc3ccccc3Oc3ccc(Cl)cc32)CC1", "note": "(33.3333 µM)", "COL1A1 mRNA fold change": "0.416 (active)"}, {"compound": "CC[C@]1(O)C[C@@H]2CN(CCc3c([nH]c4ccccc34)[C@@](C(=O)OC)(c3cc4c(cc3OC)N(C)[C@H]3[C@@](O)(C(=O)OC)[C@H](OC(C)=O)[C@]5(CC)C=CCN6CC[C@]43[C@@H]65)C2)C1", "note": "[Vinblastine sulfate] (33.3333 µM)", "COL1A1 mRNA fold change": 0.513}, {"compound": "CCN(CC)CCOc1ccc(Cc2ccccc2)cc1", "note": "[DPPE fumarate] (33.3333 µM)", "COL1A1 mRNA fold change": 0.51}, {"compound": "Cn1cc(CNCC2CCN(c3ncc(C(=O)NO)cn3)CC2)c2ccccc21", "note": "[Quisinostat] (33.3333 µM)", "COL1A1 mRNA fold change": 0.00578}, {"compound": "Clc1ccc(C2(c3ccc(-c4cn[nH]c4)cc3)CCNCC2)cc1", "note": "(33.3333 µM)", "COL1A1 mRNA fold change": "0.285 (active)"}, {"compound": "CNCc1ccc(-c2[nH]c3cc(F)cc4c3c2CCNC4=O)cc1", "note": "(33.3333 µM)", "COL1A1 mRNA fold change": 0.83}, {"compound": "O=C1NC(=O)/C(=C/c2ccc(-c3ccc(F)cc3O)o2)S1", "note": "(33.3333 µM)", "COL1A1 mRNA fold change": 0.115}, {"compound": "Clc1ccccc1CNCC1CCC(CNCc2ccccc2Cl)CC1", "note": "(stereo not given) (33.3333 µM)", "COL1A1 mRNA fold change": 0.055}, {"compound": "CN(C)CCC(c1ccc(Br)cc1)c1ccccn1", "note": "(stereo not given) [Brompheniramine maleate] (33.3333 µM)", "COL1A1 mRNA fold change": 0.705}, {"compound": "CNc1nccc(-c2cccnc2Oc2cc(C(=O)Nc3cccc(C(F)(F)F)c3)ccc2C)n1", "note": "(33.3333 µM)", "COL1A1 mRNA fold change": 0.618}, {"compound": "O=C1Nc2ccccc2/C1=C1/Nc2ccccc2C1=O", "note": "[Indirubin] (63.5333 µM)", "COL1A1 mRNA fold change": 0.897}, {"compound": "CC(C)c1cc(-c2n[nH]c(=O)n2-c2ccc3c(ccn3C)c2)c(O)cc1O", "note": "[Ganetespib (STA-9090)] (33.3333 µM)", "COL1A1 mRNA fold change": 1.04}, {"compound": "CN(C)C/C=C(/c1ccc(Br)cc1)c1cccnc1", "note": "[Zimelidine dihydrochloride] (11.1 µM)", "COL1A1 mRNA fold change": 2.1}, {"compound": "CCCCCCCCCCCCCCCCn1cc[n+](Cc2ccccc2)c1C", "note": "(11.1 µM)", "COL1A1 mRNA fold change": 0.155}, {"compound": "CCN(CC)CC#CCOC(=O)C(O)(c1ccccc1)C1CCCCC1", "note": "(stereo not given) [Oxybutynin chloride] (16.9333 µM)", "COL1A1 mRNA fold change": 0.755}, {"compound": "O=S(=O)(NCCNC/C=C/c1ccc(Br)cc1)c1cccc2cnccc12", "note": "[H-89, Dihydrochloride] (11.1 µM)", "COL1A1 mRNA fold change": 0.594}, {"compound": "NC[C@@H]1O[C@H](C23CC4CC(CC(C4)C2)C3)Cc2c1ccc(O)c2O", "note": "(33.3333 µM)", "COL1A1 mRNA fold change": 0.136}, {"compound": "CN1CCCN(C(c2ccccc2)c2ccc(Cl)cc2)CC1", "note": "(stereo not given) [Homochlorcyclizine dihydrochloride] (33.3333 µM)", "COL1A1 mRNA fold change": "0.0131 (active)"}, {"compound": "Cc1ccc(NC(=O)c2ccc(CN3CCN(C)CC3)cc2)cc1Nc1nc(-c2cccnc2)cs1", "note": "[Masitinib (AB1010, Masivet)] (6.66667 µM)", "COL1A1 mRNA fold change": 1.31}, {"compound": "CC[C@@H]1C(=O)N(C)c2cnc(Nc3ccc(C(=O)NC4CCN(C)CC4)cc3OC)nc2N1C1CCCC1", "note": "(33.3333 µM)", "COL1A1 mRNA fold change": 0.0466}, {"compound": "CN1CCC(CNc2ccc3ncc(-c4cccc(OC(F)(F)F)c4)n3n2)CC1", "note": "(6.66667 µM)", "COL1A1 mRNA fold change": 0.552}, {"compound": "Cc1cc(C(=O)Nc2cc(Nc3ccc4c(/C=C/c5ccccn5)n[nH]c4c3)ccc2F)n(C)n1", "note": "(33.3333 µM)", "COL1A1 mRNA fold change": "0.363 (active)"}, {"compound": "CN1CCC(=C2c3ccccc3C=Cc3ccccc32)CC1", "note": "[Cyproheptadine] (33.3333 µM)", "COL1A1 mRNA fold change": "0.078 (active)"}, {"compound": "COc1cc2nc(N3CCCN(C)CC3)nc(NC3CCN(Cc4ccccc4)CC3)c2cc1OC", "note": "(3.33333 µM)", "COL1A1 mRNA fold change": "0.0424 (active)"}, {"compound": "COc1cc2ncn(-c3cc(OCc4ccccc4C(F)(F)F)c(C(N)=O)s3)c2cc1OC", "note": "(33.3333 µM)", "COL1A1 mRNA fold change": 1.1}, {"compound": "CN1CCC(Nc2ncc3ncnc(Nc4ccc(F)c(Cl)c4)c3n2)CC1", "note": "[BIBX 1382 dihydrochloride] (33.3333 µM)", "COL1A1 mRNA fold change": 0.00366}, {"compound": "CN1CCC(NC(=O)c2cc(-c3c(O)cc(O)cc3Oc3ccc([N+](=O)[O-])cc3)on2)CC1", "note": "(33.3333 µM)", "COL1A1 mRNA fold change": 1.15}, {"compound": "CCCCCCCCCCCCC/C=C/[C@@H](O)[C@H](CO)N(C)C", "note": "[N,N-Dimethylsphingosine] (3.33333 µM)", "COL1A1 mRNA fold change": 0.928}, {"compound": "COc1ccccc1OCCNCC(O)COc1cccc2[nH]c3ccccc3c12", "note": "(stereo not given) [Carvedilol] (33.3333 µM)", "COL1A1 mRNA fold change": 0.294}, {"compound": "Cc1ccc2c(c1)c1c3n2CCNC3CCC1", "note": "(stereo not given) [Pirlindole mesylate] (20.6667 µM)", "COL1A1 mRNA fold change": 0.473}, {"compound": "Cc1cc(Nc2cc(N3CCN(C)CC3)nc(/C=C/c3ccccc3)n2)n[nH]1", "note": "(11.1 µM)", "COL1A1 mRNA fold change": 0.343}]}]}
